What all share (details): modulator concentration 10 µM
In assay [1] the test system is RAW-Dual (murine macrophage reporter line). Description: NF-kB reporter (SEAP) activity fold change vs agonist alone; higher = enhanced NF-kB activity. An outline of the steps:
(§1)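 Overnight stimulation with a PRR agonist followed pre-incubation for 1 hour at 37 °C with compound at 10 μM final. This was done in RAW-Dual murine macrophage reporter cells seeded at 50 000 per well in 384-well plates. NF-κB (SEAP, QUANTI-Blue absorbance at 620 nm) and IRF (Lucia luciferase, QUANTI-Luc luminescence) were read from the supernatant. Each reporter's fold change relative to the mean agonist-only control on the same plate was averaged over replicate plates.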

For assay [2] the test system is unchanged. The assay can be described thus: IRF reporter (Lucia luciferase) activity fold change vs agonist alone; higher = enhanced IRF activity. The essentials:
as §1

For assay [3] the test system is unchanged. The assay can be described thus: viability score (confluency relative to resting cells, overnight) (fraction); higher = more viable, active = viable (0.7 or more). An outline of the steps: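 A compound met the cutoff when both of two confluency masks exceeded 70% of resting cells. Those masks were made with IncuCyte software from IncuCyte images of RAW-Dual macrophages treated overnight at 10 μM final. This is the basis of the viability score, which is confluency relative to resting cells.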

Where [4] appears, read: agonist: CpG ODN 1826 0.5 ug/mL.

± gives the standard deviation.

As to `CCN1C(=O)C(=Cc2nc3ccccc3c(=O)n2-c2ccc(C)cc2)c2ccccc21`, the NF-kB reporter was found to be 1.06 ± 0.085 in assay [1] (setting [4]), 1.08 ± 0.071 in assay [1] (agonist: LPS 0.1 ug/mL) and 0.994 ± 0.077 in assay [1] (agonist: MPLA […]). Moreover, the IRF reporter in assay [2] (agonist: 3'3'-cGAMP 10 ug/mL) was 0.89 ± 0.035; in assay [2] (agonist: LPS 0.1 ug/mL) it was 1.55 ± 0.28; in assay [2] (agonist: MPLA […]), 1.11 ± 0.078. Also, the viability score in assay [3] was 1.01 (active).

For `CC(=O)NNC(=O)c1ccncc1`, the NF-kB reporter in assay [1] (setting [4]) amounted to 1.13 ± 0.089; in assay [1] (agonist: LPS 0.1 ug/mL) it was 1.13 ± 0.074; in assay [1] (agonist: MPLA […]), 1.03 ± 0.043. Further, the IRF reporter in assay [2] (agonist: 3'3'-cGAMP 10 ug/mL) is 1 ± 0.15; in assay [2] (agonist: LPS 0.1 ug/mL), 1.07 ± 0.14; in assay [2] (agonist: MPLA […]) it was 1.07 ± 0.26. In addition, the viability score in assay [3] is 0.996 (active).

With `CCN(CC)c1ccc(C=NNC(=O)c2ccncc2)cc1`, the NF-kB reporter stood at 1.16 ± 0.11 in assay [1] (setting [4]), 0.926 ± 0.12 in assay [1] (agonist: LPS 0.1 ug/mL) and 1.05 ± 0.06 in assay [1] (agonist: MPLA […]). Also, the IRF reporter in assay [2] (agonist: 3'3'-cGAMP 10 ug/mL) stood at 0.676 ± 0.12; in assay [2] (agonist: LPS 0.1 ug/mL), 0.948 ± 0.058; in assay [2] (agonist: MPLA […]) it was 1.11 ± 0.076. In addition, the viability score in assay [3] is 0.991 (active).

For `O=c1ccn([C@@H]2O[C@H](CO)[C@@H](O)[C@H]2O)c(=O)[nH]1`, the NF-kB reporter in assay [1] (setting [4]) was determined as 1.05 ± 0.087; in assay [1] (agonist: LPS 0.1 ug/mL), 0.912 ± 0.045; in assay [1] (agonist: MPLA […]) it was 1.05 ± 0.059. Further, the IRF reporter in assay [2] (agonist: 3'3'-cGAMP 10 ug/mL) was found to be 1.09 ± 0.066; in assay [2] (agonist: LPS 0.1 ug/mL) it was 0.985 ± 0.032; in assay [2] (agonist: MPLA […]), 0.919 ± 0.1. In addition, the viability score in assay [3] was 0.998 (active).

Consider `CC(C)c1ccccc1NC(=O)C1COCC(=O)N1Cc1ccccc1` (centres undefined), for which the NF-kB reporter stood at 0.983 ± 0.063 in assay [1] (setting [4]), 0.996 ± 0.15 in assay [1] (agonist: LPS 0.1 ug/mL) and 1.08 ± 0.058 in assay [1] (agonist: MPLA […]). In addition, the IRF reporter in assay [2] (agonist: 3'3'-cGAMP 10 ug/mL) is 0.985 ± 0.074; in assay [2] (agonist: LPS 0.1 ug/mL), 1.15 ± 0.26; in assay [2] (agonist: MPLA […]), 1.29 ± 0.51. Also, the viability score in assay [3] was 0.979 (active).

For `c1ccc(-n2nnnc2Sc2ncnc3sc4c(c23)CCCC4)cc1`, the NF-kB reporter in assay [1] (setting [4]) is 0.74 ± 0.043; in assay [1] (agonist: LPS 0.1 ug/mL), 0.481 ± 0.088; in assay [1] (agonist: MPLA […]), 0.442 ± 0.027. Moreover, the IRF reporter in assay [2] (agonist: 3'3'-cGAMP 10 ug/mL) was found to be 0.0638 ± 0.0026; in assay [2] (agonist: LPS 0.1 ug/mL), 0.349 ± 0.095; in assay [2] (agonist: MPLA […]) it was 0.835 ± 0.14. Moreover, the viability score in assay [3] was 0.994 (active).

For the molecule `Oc1ccc(-c2cnc(-c3ccc(O)cc3)nc2)cc1`, the NF-kB reporter in assay [1] (setting [4]) stood at 0.924 ± 0.22; in assay [1] (agonist: LPS 0.1 ug/mL) it was 0.965 ± 0.091; in assay [1] (agonist: MPLA […]), 1.42 ± 0.1. Also, the IRF reporter in assay [2] (agonist: 3'3'-cGAMP 10 ug/mL) was found to be 0.347 ± 0.017; in assay [2] (agonist: LPS 0.1 ug/mL) it was 0.555 ± 0.08; in assay [2] (agonist: MPLA […]) it was 0.591 ± 0.16. For the same molecule, the viability score in assay [3] was 0.927 (active).

Regarding `c1ccc2nc3c(cc(N4CCOCC4)c4ccccc43)nc2c1`, the NF-kB reporter in assay [1] (setting [4]) is 0.92 ± 0.078; in assay [1] (agonist: LPS 0.1 ug/mL) it was 1.04 ± 0.062; in assay [1] (agonist: MPLA […]), 0.969 ± 0.14. The IRF reporter in assay [2] (agonist: 3'3'-cGAMP 10 ug/mL) was 0.924 ± 0.023; in assay [2] (agonist: LPS 0.1 ug/mL), 1.34 ± 0.2; in assay [2] (agonist: MPLA […]), 1.08 ± 0.2. Also, the viability score in assay [3] is 1.01 (active).

`Br.C=CCn1c(=N)n(CC(=O)c2cccc([N+](=O)[O-])c2)c2ccccc21`: the NF-kB reporter in assay [1] (setting [4]) stood at 0.571 ± 0.058; in assay [1] (agonist: LPS 0.1 ug/mL), 0.997 ± 0.057; in assay [1] (agonist: MPLA […]), 0.905 ± 0.062. Besides, the results for the IRF reporter in assay [2] (agonist: 3'3'-cGAMP 10 ug/mL), in assay [2] (agonist: LPS 0.1 ug/mL) and in assay [2] (agonist: MPLA […]) were 1.13 ± 0.064, 1.16 ± 0.099 and 0.973 ± 0.2, respectively. For the same molecule, the viability score in assay [3] was 1.01 (active).

For `CSc1ccccc1NC(=O)C1CCCN(c2ccc(-n3cncn3)nn2)C1` (centres undefined), the NF-kB reporter in assay [1] (setting [4]) came to 0.991 ± 0.073; in assay [1] (agonist: LPS 0.1 ug/mL), 1.04 ± 0.099; in assay [1] (agonist: MPLA […]), 1.18 ± 0.063. The IRF reporter in assay [2] (agonist: 3'3'-cGAMP 10 ug/mL) is 0.973 ± 0.077; in assay [2] (agonist: LPS 0.1 ug/mL) it was 1.23 ± 0.22; in assay [2] (agonist: MPLA […]) it was 1.43 ± 0.37. Besides, the viability score in assay [3] is 0.995 (active).

On to `C[C@@H](O[C@H]1OCCN(Cc2nc(=O)[nH][nH]2)[C@H]1c1ccc(F)cc1)c1cc(C(F)(F)F)cc(C(F)(F)F)c1` [Prestw-1600], for which the NF-kB reporter in assay [1] (setting [4]) turned out to be 0.345 ± 0.022; in assay [1] (agonist: LPS 0.1 ug/mL), 0.516 ± 0.058; in assay [1] (agonist: MPLA […]), 0.333 ± 0.023. Also, the IRF reporter in assay [2] (agonist: 3'3'-cGAMP 10 ug/mL) was determined as 1.64 ± 0.067; in assay [2] (agonist: LPS 0.1 ug/mL) it was 1.23 ± 0.078; in assay [2] (agonist: MPLA […]), 0.969 ± 0.13. Also, the viability score in assay [3] is 0.264 (inactive).

Take `COc1ccc(NC(=O)CN2C(=O)c3cccc4cccc(c34)C2=O)cc1`: the NF-kB reporter in assay [1] (setting [4]) came out at 0.966 ± 0.059; in assay [1] (agonist: LPS 0.1 ug/mL), 0.998 ± 0.087; in assay [1] (agonist: MPLA […]), 0.938 ± 0.063. Besides, the IRF reporter is 0.939 ± 0.033 in assay [2] (agonist: 3'3'-cGAMP 10 ug/mL), 1.2 ± 0.11 in assay [2] (agonist: LPS 0.1 ug/mL) and 1.1 ± 0.12 in assay [2] (agonist: MPLA […]). For the same molecule, the viability score in assay [3] is 1 (active).

(Values after the supplement of paper PMC10646978.)
